According to PubChem BioAssay AID1159580 (chemical genetic matrix, 2015):
Values joined by “and” are separate entries in the source; they are usually repeats but may differ in a detail not shown here. Equal values may be shown once. Out of some 5,500 compounds screened, about 2,000 (36%) were called active. Roughly 18% stayed inconclusive and do not appear here. Cut-off read from the data, not from the text of the source: active = normalized growth mostly below about 0.91 (no sharp cut-off); inconclusive = no clear call, values can overlap the other calls; inactive = mostly above about 0.92. The list shows a part of the results.

Test: chemical genetic growth profiling, strain panel (AID 1159580);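 note: tested at 20 µM; growth read once vehicle control cultures reached saturation at 30 °C; 1 = growth at the plate median or of vehicle wells; lower values mean less growth of the strain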
Conditions: S. cerevisiae deletion strains, growth OD

Measured: normalized growth

C[n+]1cccc(C(=O)[O-])c1
inactive: locus YAL013W, strain DEP1, hits give low values 1.01 | locus YAL021C, strain ccr4, hits give low values 1.02 | locus YAL026C, strain drs2, hits give low values 0.972 | locus YAL030W, strain snc1, hits give low values 0.982 | locus YBL061C, strain skt5, hits give low values 0.975 | locus YBR009C, strain hhf1, hits give low values 0.99 | locus YBR021W, strain FUR4, hits give low values 1 | locus YBR023C, strain chs3, hits give low values 0.963 | locus YBR171W, strain sec66, hits give low values 0.958 | locus YBR229C, strain ROT2, hits give low values 1.01 | locus YBR231C, strain swc5, hits give low values 0.97 | locus YBR279W, strain paf1, hits give low values 0.972 | locus YCL011C, strain gbp2, hits give low values 0.97 | locus YCL016C, strain dcc1, hits give low values 0.998 | locus YCL029C, strain bik1, hits give low values 0.993 | locus YCL069W, strain vba3, hits give low values 0.941 | locus YCR088W, strain abp1, hits give low values 0.963 | locus YDL005C, strain med2, hits give low values 0.952 | locus YDL035C, strain GPR1, hits give low values 1.03 | locus YDL040C, strain nat1, hits give low values 0.981 | locus YDL074C, strain BRE1, hits give low values 1.03 | locus YDL101C, strain DUN1, hits give low values 1.03 | locus YDL134C, strain PPH21, hits give low values 1.07 | locus YDL185W, strain tfp1, hits give low values 0.999 | locus YDL192W, strain arf1, hits give low values 1.01 | locus YDR001C, strain nth1, hits give low values 0.965 | locus YDR069C, strain doa4, hits give low values 0.958 | locus YDR101C, strain arx1, hits give low values 0.995 | locus YDR137W, strain rgp1, hits give low values 0.974 | locus YDR150W, strain NUM1, hits give low values 1.01 | locus YDR159W, strain sac3, hits give low values 0.97 | locus YDR162C, strain NBP2, hits give low values 1.07 | locus YDR195W, strain ref2 0.91 | locus YDR297W, strain sur2, hits give low values 0.975 | locus YDR318W, strain mcm21, hits give low values 0.994 | locus YDR334W, strain swr1, hits give low values 0.965 | locus YDR335W, strain msn5, hits give low values 0.952 | locus YDR388W, hits give low values 0.996 | locus YDR392W, strain spt3, hits give low values 0.987 | locus YDR502C, strain sam2, hits give low values 1 | locus YEL003W, strain gim4, hits give low values 0.964 | locus YEL037C, strain rad23, hits give low values 0.964 | locus YEL061C, strain CIN8 (second series), hits give low values 0.923 | locus YEL061C, strain CIN8, hits give low values 1.01 | locus YER015W, strain faa2, hits give low values 0.983 | locus YER016W, strain bim1, hits give low values 0.967 | locus YER110C, hits give low values 0.995 | locus YER111C, strain swi4, hits give low values 0.942 | locus YER155C, strain BEM2 (second series), hits give low values 0.992 | locus YER155C, strain BEM2, hits give low values 0.999 | locus YER167W, strain BCK2, hits give low values 1.02 | locus YFR010W, strain ubp6, hits give low values 0.943 | locus YGL078C, strain dbp3, hits give low values 0.997 | locus YGL086W, strain mad1, hits give low values 1 | locus YGL167C, strain pmr1, hits give low values 0.984 | locus YGL173C, strain kem1, hits give low values 0.986 | locus YGL227W, strain vid30, hits give low values 0.957 | locus YGL240W, strain doc1, hits give low values 0.972 | locus YGL248W, strain PDE1, hits give low values 1.02 | locus YGL253W, strain hxk2, hits give low values 0.955 | locus YGR078C, strain PAC10, hits give low values 1.04 | locus YGR135W, strain pre9, hits give low values 1 | locus YGR229C, strain SMI1, hits give low values 1.04 | locus YGR252W, strain gcn5, hits give low values 0.966 | locus YHR013C, strain ard1, hits give low values 0.981 | locus YHR027C, strain rpn1, hits give low values 0.992 | locus YHR030C, strain SLT2, hits give low values 1.01 and 1.03 | locus YHR079C, strain IRE1 (second series), hits give low values 1.01 | locus YHR079C, strain IRE1, hits give low values 1.02 | locus YHR094C, strain hxt1, hits give low values 0.983 | locus YHR129C, strain ARP1, hits give low values 1.02 | locus YHR142W, strain chs7, hits give low values 0.955 | locus YHR200W, strain rpn10, hits give low values 1.01 | locus YIL066C, strain RNR3, hits give low values 1.05 | locus YIL073C, strain SPO22, hits give low values 1.02 | locus YIL125W, strain kgd1, hits give low values 0.984 | locus YIR030C, strain dcg1, hits give low values 1.01 | locus YJL092W, strain hpr5, hits give low values 0.937 | locus YJL095W, strain BCK1 (second series), hits give low values 0.971 | locus YJL095W, strain BCK1, hits give low values 1.07 and 1.01 | locus YJL115W, strain asf1, hits give low values 0.956 | locus YJL129C, strain trk1, hits give low values 0.936 | locus YJL134W, strain LCB3, hits give low values 1.01 | locus YJL154C, strain vps35, hits give low values 0.948 | locus YJL164C, strain tpk1, hits give low values 0.985 | locus YJL166W, strain qcr8, hits give low values 0.961 | locus YJL168C, strain set2, hits give low values 0.999 | locus YJL187C, strain SWE1 (second series), hits give low values 1.03 | locus YJL187C, strain SWE1, hits give low values 0.97 | locus YJR043C, strain POL32, hits give low values 1.04 | locus YJR066W, strain TOR1, hits give low values 0.975 | locus YJR075W, strain HOC1, hits give low values 1.03 | locus YKL009W, strain mrt4, hits give low values 1 | locus YKL068W, hits give low values 1.01 | locus YKL085W, strain MDH1 (second series), hits give low values 1.01 | locus YKL085W, strain MDH1, hits give low values 1.01 | locus YKL160W, strain elf1, hits give low values 0.996 | locus YKR001C, strain vps1, hits give low values 0.987 | locus YKR026C, strain gcn3, hits give low values 0.952 | locus YKR091W, strain srl3, hits give low values 0.966 | locus YLL001W, strain dnm1, hits give low values 0.97 | locus YLL026W, hits give low values 0.989 | locus YLL041C, strain sdh2, hits give low values 0.963 | locus YLR027C, strain aat2, hits give low values 0.983 | locus YLR039C, strain RIC1, hits give low values 1.12 | locus YLR058C, strain SHM2, hits give low values 1.02 | locus YLR102C, strain apc9, hits give low values 0.997 | locus YLR113W, strain HOG1, hits give low values 1.04 | locus YLR221C, strain rsa3, hits give low values 0.972 | locus YLR258W, strain gsy2, hits give low values 0.971 | locus YLR262C, strain YPT6 (second series), hits give low values 0.947 | locus YLR262C, strain YPT6, hits give low values 1.12 | locus YLR268W, strain sec22, hits give low values 1.02 | locus YLR320W, strain mms22, hits give low values 0.975 | locus YLR330W, strain CHS5, hits give low values 1.02 | locus YLR342W, strain FKS1 (second series), hits give low values 1.04 | locus YLR342W, strain FKS1, hits give low values 0.948 | locus YLR357W, strain rsc2, hits give low values 0.917 | locus YLR370C, strain arc18, hits give low values 0.972 | locus YLR371W, strain rom2, hits give low values 0.994 | locus YLR384C, strain iki3, hits give low values 0.961 | locus YLR418C, strain cdc73, hits give low values 1.02 | locus YML016C, strain PPZ1, hits give low values 1.02 | locus YML032C, strain rad52, hits give low values 1.01 | locus YML120C, strain ndi1, hits give low values 0.968 | locus YML124C, strain tub3, hits give low values 0.994 | locus YMR058W, strain fet3, hits give low values 0.986 | locus YMR078C, strain ctf18, hits give low values 0.998 | locus YMR125W, strain sto1, hits give low values 0.939 | locus YMR129W, hits give low values 0.975 | locus YMR205C, strain PFK2, hits give low values 0.974 | locus YMR223W, strain ubp8, hits give low values 1 | locus YMR231W, strain pep5, hits give low values 0.975 | locus YMR263W, strain SAP30, hits give low values 1.03 | locus YMR307W, strain GAS1, hits give low values 1.02 | locus YNL067W, strain RPL9B, hits give low values 1.03 | locus YNL071W, strain lat1, hits give low values 0.961 | locus YNL153C, strain GIM3, hits give low values 1.04 | locus YNL183C, strain NPR1, hits give low values 0.981 | locus YNL209W, strain ssb2, hits give low values 0.975 | locus YNL233W, strain BNI4, hits give low values 1.03 | locus YNL248C, strain rpa49, hits give low values 0.937 | locus YNL250W, strain rad50, hits give low values 0.999 | locus YNL271C, strain bni1, hits give low values 1 | locus YNL298W, strain CLA4, hits give low values 1.02 | locus YNL307C, strain MCK1, hits give low values 1 | locus YNL322C, strain KRE1 (second series), hits give low values 0.948 | locus YNL322C, strain KRE1, hits give low values 1 | locus YNR049C, strain mso1, hits give low values 0.962 | locus YNR052C, strain pop2, hits give low values 1 | locus YOL012C, strain htz1 1.15 | locus YOL147C, strain pex11, hits give low values 0.996 | locus YOR001W, strain rrp6, hits give low values 0.933 | locus YOR061W, strain CKA2, hits give low values 1.02 | locus YOR069W, strain VPS5, hits give low values 1.01 | locus YOR070C, strain gyp1, hits give low values 0.987 | locus YOR080W, strain dia2, hits give low values 0.978 | locus YOR083W, strain WHI5, hits give low values 0.992 | locus YOR106W, strain vam3, hits give low values 0.977 | locus YOR136W, strain idh2, hits give low values 1 | locus YOR144C, strain elg1, hits give low values 0.989 | locus YOR184W, strain ser1, hits give low values 1.02 | locus YOR231W, strain MKK1, hits give low values 1.04 | locus YOR265W, strain rbl2, hits give low values 0.98 | locus YOR270C, strain vph1, hits give low values 0.931 | locus YOR290C, strain snf2, hits give low values 1.01 | locus YOR316C, strain cot1, hits give low values 1.01 | locus YPL051W, strain arl3, hits give low values 0.999 | locus YPL055C, strain LGE1, hits give low values 1.02 | locus YPL078C, strain atp4, hits give low values 0.963 | locus YPL106C, strain sse1, hits give low values 0.932 | locus YPL240C, strain hsp82, hits give low values 0.963 | locus YPL241C, strain CIN2, hits give low values 1 | locus YPL256C, strain CLN2, hits give low values 1.02 | locus YPR119W, strain clb2, hits give low values 1.02 | locus YPR141C, strain kar3, hits give low values 1.01 | locus YPR163C, strain tif3, hits give low values 0.997 | locus YPR167C, strain met16, hits give low values 1.01 | strain wtn01, hits give low values 1.01
